Pf Dd2 growth – qHTS Primary assay for Inhibitors of Plasmodium falciparum Dd2 growth in vitro | Potency, µM (doses to about 28.9 µM), for the others: top-dose activity, negative = inhibition, hits mostly inhibitors | actives 4.3% (n = 120,000) | P. falciparum Dd2 growth, SYBR Green, 72 h | AID 1347417, 2020; active = well fitted inhibition curve with a large enough effect;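 note: plate controls were DMSO vehicle for no effect and reference drug for full effect; nearly all actives have a fitted effect of over 65% in size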
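Readout: SYBR Green fluorescence, 485 nm excitation, 535 nm emission, after ~16 h lysis at 37C. Before that, Dd2-infected red cells (2.5% hematocrit) grew 72 h with compound, 29 uM top final concentration.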
The depositor's hits bear a star; i = inactive; ! = not active in a repeat; [ ] = another dose, or the depositor's remark. This excerpt belongs to a sample that is enriched for hits. Potency is the fitted concentration of half-maximal effect.

SMILES	Pf Dd2 growth
Cc1cccc(CNC(=O)[C@H]2CCC[C@H]2NC(=O)c2cnc(C)cn2)c1	-5%
COc1ccc(-c2cc(N3CCCN(C(=O)Cc4cccc(F)c4)CC3)n[nH]2)cc1	-10%
COc1ccc(-c2cc3ccc(O)c(CN4CCOCC4)c3oc2=O)cc1	11µM*
COC(=O)[C@@H]1Cc2c([nH]c3ccccc23)[C@H]2C[C@@H](NCCNC(C)=O)C[C@@H](c3ccc(C(C)C)cc3)N21	-21%
O=C1N(Cc2ccccc2)c2ccccc2C12CCN(Cc1cncs1)C2 (stereo not given)	-11%
Cc1cn2nnc(C(=O)NCCCc3ccccc3)c2c(=O)[nH]1	-26%
Cc1ccc2[nH]c(=O)c(CCC(=O)N(C)Cc3cn(C)nc3C)cc2c1	-16%
CCC(=O)N1CCN(C2CCN(Cc3cccnc3)C2=O)CC1 (stereo not given)	-3%
CN(Cc1ccc(OC(F)(F)F)cc1)C1CCc2ccccc21 (stereo not given)	-12%[44.1 µM]
Fc1ccc(CN2Cc3[nH]cnc3C[C@H]2c2nc(-c3ccc(F)c(Cl)c3)no2)cc1	11µM*
Cc1cc(CN2CCC3(C2)C(=O)N(c2ccccc2)c2ccccc23)no1 (stereo not given)	-18%
COCCN(CCOC)CC[C@@H]1CC[C@H](O)[C@@H](C(=O)Nc2ccccc2)O1	16µM*
CCc1c(C)sc2c1CCN(C(=O)Nc1ccccc1C(=O)OC)C2c1ccc(OC)cc1 (stereo not given)	-8%
CC(C)(C)OC(=O)N1CCC(c2c(C(=O)N3CCN(c4ccccn4)CC3)cnn2-c2ccc(F)cc2)CC1	-5%
CCOc1ccc(NC(=O)N(Cc2c[nH]c3ccccc23)C2CCCCC2)cc1	-30%
O=C(NC1CC1)[C@@H]1CN(Cc2ccc(Cl)cc2F)C[C@H]1CO	7.9µM*
CNC(=O)Nc1ccc(C2(C(=O)NC(C)C)CCC2)cc1	10%
CC(C)c1noc(CC2CCN(C(=O)c3ccc(C(C)(C)C)cc3)CC2)n1	7.9µM*
COc1ccc(C(=O)N2CCC3(CC2)CC(O)CCO3)c(C)c1 (stereo not given)	7%
C[C@@H](NC(=O)C1=C[C@@H](NC(=O)Nc2cccc(F)c2)[C@@H](O)[C@H](O)C1)C(N)=O	-8%[44.1 µM]
CCS(=O)(=O)N1CCC2(CCC2OC)CC1 (stereo not given)	0%
COCCNC(=O)C1c2ccccc2C(=O)N(CC(C)C)C12CCCCC2 (stereo not given)	-13%
C#CCN(C)C[C@@H]1C=C(C)[C@H](Cc2nnc(-c3ccc(C)cc3)o2)C[C@H]1C(C)C	-11%[44.1 µM]
Cn1nnnc1SCCCNCc1cc(Cl)ccc1OCc1ccccc1	7.9µM*
CC(=O)N1CCN([C@H]2[C@@H]3OC[C@@H](O3)[C@@H](NCc3ccc4c(c3)OCO4)[C@@H]2O)CC1	-3%[44.1 µM]
SMILES	Pf Dd2 growth
CC(C)OCc1cc(CN2CCN(c3ccccc3)CC2)c(O)c2ncccc12	2.5µM*
Cc1c(NC(=O)CCc2cc3n(n2)CCNC3)c(C)n(C)c(=O)c1C(N)=O	-7%
Cc1ccc(-c2nc(C(=O)NCc3ccc4c(c3)OCO4)no2)cc1	i
COc1ccc(-c2cc(-c3ccncc3)c3cncn3c2)cc1	11µM*
CN(C)c1cccc(C(=O)N2CCC(n3cc(-c4nc(-c5ccccc5)no4)nn3)CC2)c1	-17%
Cn1cnc2ccc(-c3cccc(C(F)(F)F)c3)nc2c1=O	4.5µM*
CC1CCCN(CCCNC(=O)c2ccc3c(c2)N(Cc2ccc(Cl)cc2)C(=O)c2ccccc2S3(=O)=O)C1 (stereo not given)	i
COCCOCc1nc(C2CCN(C(=O)Nc3cccc(Cl)c3)CC2)no1	-17%
O=C(c1ccccc1)N1CCC2(CC1)COc1ccccc1[S+](=O)([O-])N2	13%
CCC(O)c1cc2n(n1)CCN(C(=O)CCc1cn3ccccc3n1)C2 (stereo not given)	-5%
COC(=O)CNC(=O)c1nc(-c2ccc(Cl)nc2)c2cnccn12	10%
Cc1ccc(C)c(CNC(=O)CCc2conc2-c2ccc(F)cc2)c1	-24%
COc1ccc(C(=O)N2CCC3(CC2)N(C)C(=O)CS3(=O)=O)cc1F	8%
CCN1C(=O)C2(CCN(S(=O)(=O)c3cccs3)CC2)c2ccccc21	46%
CN(Cc1cc(-c2cccs2)n[nH]1)C(=O)c1cn(CCN)nn1	-5%
CCCNc1ncc(CN2CCC(Cc3nn(C)c(=O)n3CC)CC2)cn1	-6%
CCOc1ccc(CC(=O)NCCc2csc(-c3ccc(Cl)cc3)n2)cc1	i
Cc1ccc(CN2C(=O)c3ccccc3Sc3ccc(C(=O)NC4CCCC4)cc32)cc1	-5%
O=C(NC1CCN(c2cc(-c3ccc(F)cc3)[nH]n2)C1)c1ccc(F)c(F)c1 (stereo not given)	-13%
O=C(Cn1ccn2nc(-c3ccc(F)cc3)c(CO)c2c1=O)NCc1ccc2c(c1)OCO2	28%
COc1cc(NC(=O)CN2C(=O)c3ccccc3Sc3ccc(C(=O)N4CCCC4)cc32)cc(OC)c1	7.9µM*
COc1ccc(NC(=O)O[C@@H]2C=C[C@H](c3c(C)nn(-c4ccc(C)c(Cl)c4)c3C)C2)cc1	i
COc1cc(-c2nc(-c3ccccc3)c(-c3ccc(Br)cc3)[nH]2)cc(OC)c1O	1.4µM*
O=C1NCc2ccccc2CC12CCCN(Cc1c(F)cccc1Cl)C2 (stereo not given)	-20%
c1cc(-c2cc(-c3ccc(N4CCOCC4)nc3)cn3cncc23)ccn1	i
SMILES	Pf Dd2 growth
O=C(c1ccc(Cn2cnnn2)cc1)N1CCC2(CC1)[C@H](O)C[C@@H]2OCCO	-15%
Cn1nccc1CN1CCCC2(CNc3ccccc3[S+](=O)([O-])N2)C1 (stereo not given)	-3%
COC(=O)CNC(=O)N1CCCN(S(C)(=O)=O)C(c2ccccc2)CC(=O)NCC1 (stereo not given)	0%
COc1ccc(N2CCN(C(=O)c3c(C)nn(-c4ccc(F)cc4)c3-n3cccc3)CC2)cc1	10%
O=C1CCN(C2CCOCC2)CCCC(c2nc(-c3cccnc3)no2)CCN1 (stereo not given)	-1%
CCc1noc(CC2CCOC3(CCN(S(=O)(=O)c4ccc(F)c(F)c4)CC3)C2)n1 (stereo not given)	-28%
O=Cc1cccc(N2CCN(C(=O)c3ccc4c(c3)OCO4)CC2=O)c1	9%
Cc1ccc(-n2ncc(C(=O)N3CCN(Cc4ccccc4)CC3)c2C2CCN(C(=O)OC(C)(C)C)CC2)c(C)c1	8.9µM*
CCCCC(=O)NC1CCN(c2cnn(C)c(=O)c2)CC1	7%
COc1ccc(-c2nc(CN3CCC(C(=O)NCCCN4CCN(c5ccccc5F)CC4)CC3)c(C)o2)cc1OC	10µM*
CCC(=O)N1CCc2cc(Br)cc(S(=O)(=O)N3CCCC(C(=O)NCc4ccc(OC)cc4)C3)c21 (stereo not given)	-3%
O=C(CSc1ccccn1)N[C@H]1CCOC[C@H]1C1CCOCC1	2%
CN(C)C[C@@H]1CN(S(C)(=O)=O)C[C@H]1NC(=O)c1cncn1C	i
COCCNC(=O)c1nc(-c2cccc(C(F)(F)F)c2)c2cnccn12	10µM*
O=C(Nc1ccc(F)cc1)c1cc(-c2ccc[nH]2)n[nH]1	i
CCOC(=O)C1CCCN(C(=O)C2COC3(CCCCC3)N2C(=O)c2cc(F)cc(F)c2)C1 (stereo not given)	-4%
CCc1ccc(CNC(=O)c2cc3c(s2)-c2ccccc2OC3)cc1	11%
CC(=O)c1ccc(NC(=O)c2ccc(-c3nc(CSc4ccccc4)c(C)o3)cc2)cc1	-24%
Cc1ccc(C(=O)N2CCC(n3c(C)cnc3-c3ccccc3)CC2)cn1	-17%
COc1ccc(-c2nnc([C@H]3CCN(S(=O)(=O)Cc4ccccc4)C3)o2)cc1	10µM*
